Compounds with a hit are over-represented: about 21% of the library has one in this group of screens.
Pf growth 48h = inhibits P. falciparum growth in the first generation, 48 h. P. falciparum luciferase growth in erythrocytes, 48 h. Potency, µM (doses to about 28.7 µM), hits mostly inhibitors. 5.9% of 310,000 active. AID 504832
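Erythrocytes infected with P. falciparum carrying an integrated firefly luciferase reporter (2% hematocrit, 0.1% parasitemia final) were exposed to compounds in RPMI 1640 with 0.5% Albumax at 37 C, 5% CO2. Growth inhibition was scored as reduced luminescence.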
Shiga toxin inh = inhibitors of Shiga toxin in Vero cells; Vero cells, Shiga toxin protein synthesis inhibition reporter; inhibition, % at 38.7 µM; 9.2% of 290,000 active; AID 2315; in the data active means inhibition mostly above about 28%, no sharp cut-off; inactive means mostly below about 43%
Cycloheximide cs = affects cycloheximide protein synthesis inhibition readout, counter-screen | cell reporter, cycloheximide protein synthesis inhibition counterscreen | max response, % | 12% of 300,000 active | AID 2314; in the data active means max response mostly above about 13%, no sharp cut-off; inactive means mostly below about 14%; further: read at 38.3 µM for the half of the compounds with a filed dose
Pf growth 96h = inhibits malaria parasite growth, 96 h. AID 504834. 6.9% of 320,000 active. Potency, µM (highest dose often 28.7 µM), most hits filed as inhibitors. P. falciparum luciferase reporter growth, 96 h
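Two parasite generations (96 h, 37 C, 5% CO2) of compound exposure in infected erythrocytes (0.05% parasitemia, 2% hematocrit). Luciferase-reporter P. falciparum; decreased luminescence indicates inhibited growth, aimed at apicoplast-acting delayed death.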
A number is an active result; - = inactive; ? = inconclusive; . = no result shown. Unless noted, the call rests on the fitted dose curve; in most records, active means well fitted inhibition curve with a large enough effect; inconclusive means small, poorly fitted or top-dose-only effect, or another doubt; inactive means no such curve, though single readings can be large or run the other way.

SMILES	Pf growth 48h	Shiga toxin inh	Cycloheximide cs	Pf growth 96h
COc1cc(CSc2ncn[nH]2)c(OC)cc1CSc1ncn[nH]1	?	-	-	13µM
COc1ccc(CC(=S)N2CCOCC2)cc1	-	-	-	-
O=C1OC(c2ccccc2)/C(=C(/O)c2ccc(Cl)cc2)C1=O (configuration not stated)	.	-	-	-
O=C(NC(=S)NCCO)c1cn(-c2ccccc2)nc1-c1ccccc1	-	49.1	-	-
Cc1c(/C=N/NC(=O)CNc2ccccc2)c2ccccn2c1C(=O)c1ccccc1	2.08µM	-	-	2.94µM
Cc1c(/C=N/NC(=O)c2cccnc2)c2ccccn2c1C(=O)c1ccc(F)cc1	9.28µM	-	-	5.22µM
CCc1cccc(CC)c1NC(=O)COn1nnc2ccc(C(F)(F)F)cc21	-	-	-	-
COc1ccc(C(c2nnnn2Cc2cccs2)N2CCN(c3ccc(F)cc3)CC2)cc1OC (configuration not stated)	5.86µM	-	-	13.1µM
CCn1cc(CNC(=O)CCSc2nc(-c3ccco3)cc(C(F)(F)F)n2)cn1	.	-	-	-
Cc1c(/C=N/NC(=O)c2cc(=O)[nH]c(=O)[nH]2)c2ccccn2c1C(=O)c1ccccc1	3.29µM	-	-	.
O=C(O)CCCC(=O)Nc1nc(-c2ccc(F)cc2)cs1	-	-	-	?
CC(C)Sc1nc2ccccc2c(=O)[nH]1	.	-	-	-
CC1(C)Cc2cccc(OCC(=O)OCC(=O)c3ccccc3)c2O1	-	.	.	-
CC(C(=O)Nc1ccc(O)cc1C(=O)O)N1C(=O)/C(=C\c2cccs2)SC1=S (configuration not stated)	-	-	-	?
O=C(CN(C(=O)CCC(=O)Nc1ccccn1)c1ccc(F)cc1)NCc1ccco1	-	-	-	?
COc1ccc(OC)c(S(=O)(=O)N2CCCC2C(=O)N2CCc3ccccc3C2)c1 (configuration not stated)	-	-	-	-
COCCN1CCn2c(nc3cc(Nc4nnc(C)c5ccccc45)ccc32)C1	?	-	-	-
COc1cccc(N=c2oc3ccc(OC)cc3cc2-c2nc3ccccc3[nH]2)c1	-	94.1	40.3	-
C/C(=N\NC(=O)C(N)=O)c1ccc(O)cc1O	-	-	16	-
O=C(Nc1ccc(Br)cc1)c1csc(-c2ccncc2)n1	-	-	-	?
O=C(c1ccccc1)N1CCC(c2nc3c(nnn3Cc3ccccc3Cl)c(=O)[nH]2)CC1	.	-	-	8.3µM
CCn1c(=S)sc2c(=O)[nH]c(SCC(=O)Nc3cc(OC)ccc3OC)nc21	-	-	-	-
Cc1cc(=O)oc2cc(NC(=O)C(CCCCN)NC(=O)C(CC3CCCCC3)NC(=O)OCC3c4ccccc4-c4ccccc43)ccc12 (configuration not stated)	.	-	-	.
Cc1cccc(NC(=O)c2cccc(C(=O)Nc3cccc(C)n3)c2)n1	-	-	-	-
COC(=O)C1=C(c2cccc(C#N)c2)C[C@@H]2CC[C@H]1N2C(=O)NCc1cc(C)oc1C(F)(F)F	12µM	.	.	?
SMILES	Pf growth 48h	Shiga toxin inh	Cycloheximide cs	Pf growth 96h
Cc1ccc(-c2ccc(SCC(=O)Nc3nonc3C)nn2)cc1	-	42	27	-
O=C(CSc1ncn[nH]1)c1ccc(OC(F)F)cc1	-	-	14	-
C1CCN2C[C@@H]3C[C@@H](CN4CCCC[C@H]34)[C@H]2C1	?	.	.	-
Cc1ccc(C)c(N2CCN(C(=O)CCCOc3cc(=O)n(C)c4ccccc34)CC2)c1	?	-	-	.
O=C(CCC1CCCCC1)Nc1nccs1	-	77	29	-
NC(=O)C1(N2CCCCC2)CCN(C(=S)Nc2cccc(Cl)c2)CC1	-	-	-	-
CC(=O)c1cccc(NC(=O)c2ccc(Br)o2)c1	-	62.7	24.5	-
O=C(O)CNC(=S)NCc1ccccc1	13.1µM	-	-	-
CC(=O)COc1ccc(-c2csnn2)cc1	-	42	-	-
CS(=O)(=O)N(CC(=O)Nc1ccc(F)c(F)c1)c1cccc([N+](=O)[O-])c1	-	-	-	?
CCOc1ccc(C(C(=O)NCC2CCCO2)N(Cc2ccccc2)C(=O)c2snc(C(N)=O)c2N)cc1 (configuration not stated)	?	-	-	-
COc1ccc(-c2nc(-c3ccccn3)ncc2S(C)(=O)=O)cc1	-	-	-	-
COc1ccc(NS(=O)(=O)c2cccc3cccnc23)cc1	-	-	-	?
CN1CCN(C(=O)CCN2C(=O)/C(=C/c3ccc(F)cc3)SC2=S)CC1	?	-	-	-
Cc1ccc(-n2c3nc(=O)n(C)c(=O)c-3cc3ccccc32)cc1	-	-	-	-
CCC(C)C1O[C@]2(C=CC1C)CC1CC(C/C=C(\C)[C@H](OC3CC(OC)C(O[C@H]4CC(OC)[C@@H](O)C(C)O4)C(C)O3)[C@@H](C)/C=C/C=C3\COC4C(O)C(C)=C[C@H](C(=O)O1)[C@@]34O)O2 (some centres not stated)	15µM	.	.	13µM
N#Cc1ccc(C(=O)NC2=NCCS2)cc1	-	104	34	-
O/N=C(/CN(O)/C=C1/C=CC=N1)c1cccs1	-	-	-	14.7µM
CCCCc1cc(=O)oc2cc(C)cc(OCC(=O)Nc3ccccn3)c12	4.1µM	61	21	?
COC(=O)C1=C(c2c(C)noc2C)C[C@@H]2CC[C@H]1N2C(=O)N1CCC(O)(c2ccc(Cl)cc2)CC1	6.57µM	.	.	?
CNC(=O)C1CC(=O)N(CCc2ccc(C)cc2)C1 (configuration not stated)	-	-	-	-
O=C(CCNC(=O)c1ccccc1Cl)NCC(c1ccc(F)cc1)N1CCOCC1 (configuration not stated)	-	.	.	-
COCc1cc(C)nc(SCC(=O)N2CCC(C)CC2)c1C#N	?	-	-	.
